S2 tox: cell viability loss in ATXN counter-screen | S2 cells (HEK-293 line with an ATXN2-luciferase reporter) viability, CellTiter-Fluor protease fluorescence, 24 h | Potency, µM (highest dose often 56.7 µM), most hits filed as cytotoxic | hit rate 0.49% among 400,000 | AID 651635; further: nearly all actives have a fitted effect of over 40% in size
HepG2 tox-1: HepG2 cytotoxicity, counter-screen for TGF-b inhibitors; Potency, µM (top dose mostly 46.1 µM), without a hit: top-dose activity change, negative = cytotoxicity, actives largely listed as cytotoxic; hit rate 0.76% among 410,000; HepG2 CAGA-GFP viability, ATP luminescence, 18 h
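HepG2 CAGA-GFP cells (1000/well, DMEM with 1% FBS) received compound, then TGF-beta at 500 pg/mL final, and were incubated 18 hours at 37 degrees C. Viability was read by CellTiter-Glo luminescence. Media-only wells were set as complete cell-killing and DMSO as no toxicity.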
ATXN2 expr inh: reduces ATXN2 reporter expression in HEK-293 cells; HEK-293 ATXN2-luciferase reporter, luminescence, 24 h; Potency, µM (top dose mostly 57 µM), inactives show top-dose activity change, negative = inhibition, hits mostly inhibitors; hit rate 0.72% among 360,000; AID 1745845; further: on the % scale 0 is the no-effect control and ±100 the full control effect; nearly all actives have a fitted effect of over 55% in size
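qHTS (up to 57 uM final) was run with 24 h compound exposure of reporter cells at 37 °C. Each well was multiplexed: SteadyGlo luminescence measured ATXN2-luciferase expression after a fluorogenic Gly-Phe-AFC viability readout (25 uM final).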
TGFb inhibitor: TGF-b pathway inhibition; hit rate 1.2% among 410,000; AID 588855; Potency, µM (series often up to 46.1 µM), without a hit: at the highest dose activity, negative = inhibition, actives largely listed as inhibitors; HepG2 CAGA-GFP TGF-b/SMAD3 reporter, GFP fluorescence, 18 h; TGF-beta stimulated, 500 pg/mL final; further: on the % scale 0 is the no-effect control and ±100 the full control effect; nearly all actives have a fitted effect of over 65% in size
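TGF-beta reporter screen: HEPG2 CAGA-GFP, 1% FBS, 500 pg/mL TGF-beta final, 18 h; per-cell GFP summed per well; curves fitted and categorized by class.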
Nrf2 block: Nrf2 pathway inhibition; Potency, µM (series often up to 46 µM), for inactives: at the top dose activity change, negative = inhibition, hits mostly inhibitors; hit rate 2.1% among 360,000; A549 ARE-Fluc reporter, luciferase luminescence, 18-24 h; AID 504444; further: on the % scale 0 is the no-effect control and ±100 the full control effect; nearly all actives have a fitted effect of over 60% in size
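A549 ARE_Fluc cells, 5000/well, 5% FBS OPTI-MEM; compounds in dose-response, 18-24 h at 37 °C/5% CO2; CellTiter-Fluor viability read (Ex 405/Em 525), then BugLite luciferase luminescence = Nrf2 activity.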
A549 tox: counter-screen for Nrf2 inhibitors: cytotoxicity in A549 cells | A549 ARE-Fluc cells, CellTiter-Fluor viability, 18-24 h | Potency, µM (titrated, usually from 46 µM), inactives show top-dose activity change, negative = cytotoxicity, most hits filed as inhibitors | hit rate 0.16% among 390,000 | AID 504648; further: on the % scale 0 is the no-effect control and ±100 the full control effect
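A549 ARE_Fluc cells in 5% FBS OPTI-MEM were exposed to compounds in concentration-response for 18-24 h at 37 deg C. Viability was read by CellTiter-Fluor fluorescence (Ex 405/Em 525) after 30 min, before the luciferase read.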
TGFb CAGA inh: TGF-b pathway inhibition, cherry-pick retest; hit rate 63% among 1,600; HepG2 CAGA-GFP TGF-b reporter, GFP fluorescence, 18 h; cells stimulated with TGF-beta, 500 pg/mL; Potency, µM (highest dose often 46.1 µM), for inactives: at the highest dose activity, negative = inhibition, most hits filed as inhibitors; shares compounds with TGFb inhibitor; further: on the % scale 0 is the no-effect control and ±100 the full control effect; nearly all actives have a fitted effect of over 65% in size
HepG2 tox-2: HepG2 cytotoxicity, TGF-b inhibitor counterscreen; Potency, µM (titrated, usually from 46.1 µM), without a hit: at the highest dose activity, negative = cytotoxicity, most hits filed as inhibitors; shares compounds with TGFb inhibitor; AID 720535; hit rate 27% among 1,600; HepG2 CAGA-GFP viability, ATP luminescence, 18 h; cells stimulated with TGF-beta, 500 pg/mL; further: on the % scale 0 is the no-effect control and ±100 the full control effect; nearly all actives have a fitted effect of over 70% in size
TGFb CCL64 inh: orthogonal confirmation of TGF-b inhibitors in CCL64 cells. shares compounds with TGFb inhibitor. CCL64 CAGA-GFP reporter, TGF-b stimulated, GFP fluorescence, 18 h. Potency, µM (titrated, usually from 46.1 µM), for inactives: top-dose activity, negative = inhibition, hits mostly inhibitors. hit rate 41% among 1,600; further: nearly all actives have a fitted effect of over 65% in size
TGFb COP inh: blocks TGF-b signaling in HepG2 COP reporter; shares compounds with TGFb inhibitor; HepG2 COP-GFP TGF-b reporter, GFP fluorescence, 18 h; cells stimulated by added recombinant TGF-beta; Potency, µM (highest dose often 46.1 µM), inactives show top-dose activity, negative = inhibition, most hits filed as inhibitors; hit rate 3% among 1,600; AID 720537; further: nearly all actives have a fitted effect of over 70% in size
Starred values were filed as active, the others as inactive; i = inactive; ? = inconclusive; · = not tested or not shown. A selection: hits, their analogues and other compounds. The true share with any hit is near 3.8%. The call rests on the fitted dose curve; in most records, active means well fitted curve in the direction sought with a large enough effect; inconclusive means small, poorly fitted or top-dose-only effect, or another doubt; inactive means no such curve, though single readings can be large; an effect the other way counts as inactive or inconclusive. Potency means the concentration at half of the fitted maximal effect.

SMILES | S2 tox | HepG2 tox-1 | ATXN2 expr inh | TGFb inhibitor | Nrf2 block | A549 tox | TGFb CAGA inh | HepG2 tox-2 | TGFb CCL64 inh | TGFb COP inh
CC(=O)N1CCc2c(sc(NC(=O)c3ccc([N+](=O)[O-])o3)c2C(N)=O)C1 | 20µM* | -91.1% | · | 3.55µM* | · | · | 4.61µM* | 5.8µM* | ? | ?
CCOc1ccc(-n2cc(-c3ccccc3)c3c(N4CCC(C)CC4)ncnc32)cc1 | · | -21.1% | · | -3.4% | · | 15.7% | · | · | · | ·
COc1ccccc1C(=O)Nc1ccc2c(c1)CCCN2C(=O)c1cccs1 | i | -53.9% | ? | -12.0% | -17.3% | 5.5% | · | · | · | ·
COc1cc(OC)cc(C(=O)NCCCCCCNC(=O)c2cc(OC)cc(OC)c2)c1 | i | -30.5% | 3.2% | -81.0% | 1.4% | 7.5% | -11.7% | -7.1% | 5.6% | 2.9%
COc1ccc(C(=O)Nc2ccc3oc(Cc4ccc(Cl)cc4)nc3c2)cc1OC | ? | -22.6% | ? | 15.8µM* | ? | -18.0% | ? | -17.7% | 13.2% | 0.3%
CCOC(=O)c1c(C)oc2ccc(N(C(=O)c3ccncc3)S(=O)(=O)c3ccc(F)cc3)cc12 | i | 1.0% | -38.2% | -3.6% | ? | -12.6% | · | · | · | ·
Cc1nn(-c2cccc(Cl)c2)c2nc(C(F)(F)F)[nH]c(=O)c12 | ? | -20.6% | ? | 11.2µM* | -5.8% | -5.1% | 6.51µM* | 8.2µM* | 2.91µM* | 36.4%
CC1=C(C(=O)N(C)C)CC(CC(=O)NC2CCCC2)C(=O)N1CCC1=CCCCC1 (stereo not given) | i | -8.6% | 51.8% | 8.9% | · | · | · | · | · | ·
C/C(=N\NC(=O)C1COc2ccccc2O1)c1ccccn1 (stereo not given) | ? | -17.1% | 3.55µM* | ? | 9.2µM* | ? | 20.6µM* | -27.2% | ? | 5.4%
C=Cc1ccc(Cn2c(C(=O)O)c(CNCc3cc(Br)ccc3OC)c3ccc(C)cc32)cc1 | i | 5.6% | 11.5% | -21.6% | ? | 10.4% | · | · | · | ·
CC(C)(C)c1ccc(-n2ncc3c2CCCC3NC(=O)CCC2=NNC(=O)CC2)cc1 (stereo not given) | i | -27.6% | · | -8.0% | · | · | · | · | · | ·
O=[N+]([O-])c1cccc(S(=O)(=O)Nc2nc3ccccc3nc2Nc2cccc(S(=O)(=O)N3CCCCC3)c2)c1 | ? | -31.6% | ? | 4.47µM* | ? | ? | 3.26µM* | 6.51µM* | 2.91µM* | 0.9%
c1ccc(Cn2sc(=Nc3ccccc3)nc2-c2ccccc2)cc1 | · | -21.0% | · | -2.7% | 27.1% | 12.2% | · | · | · | ·
COCCN1CCN(C(=O)C2CCC(=O)N(Cc3cccc(C(F)(F)F)c3)C2)CC1 (stereo not given) | i | 1.5% | 3.7% | 5.5% | 6.6% | -1.6% | · | · | · | ·
CC(C)(C)NC(=O)COC(=O)c1ccc2c(c1)C(=O)N(Cc1ccco1)C2=O | i | 4.7% | -12.9% | 0.4% | 16.8% | 1.6% | · | · | · | ·
Oc1ccccc1-c1n[nH]c(-c2ccccc2O)n1 | ? | -60.8% | -19.2% | 2.82µM* | -13.7% | -6.0% | ? | ? | ? | 4.2%
CCOC(=O)c1cc(NC(=O)c2ccc(C)cc2)c(=O)n2c1oc1ccc(Cl)cc12 | · | -8.4% | · | -1.9% | 11.3% | -1.5% | · | · | · | ·
Cc1ccc(CNc2nc(NCc3ccccc3)nc3ccsc23)c(C)c1 | ? | -115.8% | ? | 5.01µM* | · | · | ? | ? | 14.6µM* | ?
CCCS(=O)(=O)Nc1ccc(Nc2c3ccccc3nc3ccccc23)c(OC)c1 | 11.9µM* | -84.2% | ? | 10µM* | ? | ? | ? | 14.6µM* | 13µM* | 5.3%
Cc1cc(NC(=O)CS(=O)(=O)c2cn(Cc3cccc(Br)c3)c3ccccc23)no1 | ? | -9.7% | ? | 10µM* | · | · | 11.6µM* | -14.8% | ? | 31.3%
CC(=O)Nc1ncc(Cc2cc(Cl)ccc2Cl)s1 | i | 0.7% | · | ? | 6.8% | 2.0% | ? | 2.4% | -0.2% | 16.8%
C=CC[n+]1c(-c2ccccc2)csc1NC(C)(C)C | i | -11.1% | -11.1% | 1.0% | 14.6% | 1.5% | · | · | · | ·
Cc1ccc2nc(N3CCN(C(=O)c4ccc(F)cc4)CC3)c(C#N)cc2c1 | i | -17.0% | · | 10µM* | -16.3% | 5.7% | ? | -29.6% | ? | 1.4%
CCC(=O)NC(Nc1sc2c(c1C(=O)OC)CCC2)C(Cl)(Cl)Cl (stereo not given) | i | 9.1% | -16.6% | 11.2µM* | -24.9% | -1.7% | 20.6µM* | -10.1% | ? | -27.4%
CN(Cc1ccccc1)C(=O)c1[nH]cnc1C(=O)Nc1cccc(Cl)c1 | i | -18.7% | 4.6% | ? | 4.6% | -3.3% | ? | ? | -7.7% | -1.0%
SMILES | S2 tox | HepG2 tox-1 | ATXN2 expr inh | TGFb inhibitor | Nrf2 block | A549 tox | TGFb CAGA inh | HepG2 tox-2 | TGFb CCL64 inh | TGFb COP inh
CCOc1cc(/C=N/NC(=O)Cc2ccc(C(F)(F)F)cc2[N+](=O)[O-])c(Br)cc1OC | ? | -9.9% | ? | -9.4% | -21.7% | -27.3% | · | · | · | ·
COc1ccccc1-n1cc([C@@H]2C[C@H]3CN(c4ccccc4)C(=O)[C@]34CCCN24)cn1 | ? | 0.0% | ? | 5.01µM* | ? | ? | 0.731µM* | ? | 5.17µM* | 26.7%
N#Cc1cccnc1N1CCN(C(=O)c2cccc3c2C(=O)c2ccc(-c4ccc(Cl)c(C(F)(F)F)c4)cc2S3(=O)=O)CC1 | i | 5.4% | 7.1% | 0.8% | 4.1% | -6.6% | · | · | · | ·
COc1ccc(S(=O)(=O)N2CCN(C(=O)c3cc4c(s3)CCCC4)CC2)cc1 | · | -0.1% | · | ? | ? | 1.5% | · | · | · | ·
O=S(=O)(c1cc(F)ccc1F)N1CCN(c2ncnc3ccccc23)CC1 | i | -39.0% | · | 12.6µM* | 11.6µM* | -17.9% | 8.2µM* | -27.3% | -14.7% | -3.6%
Cc1ccc(NC(=S)NCc2ccccc2)cc1S(=O)(=O)N1CCCCC1 | ? | -23.9% | · | 15.8µM* | ? | -4.1% | 23.1µM* | ? | 25.9µM* | 57.8%
O=C1c2cc(Cl)ccc2-c2c(O)cc(Cl)cc21 | i | -15.4% | ? | 11.2µM* | 3.9% | 1.2% | 11.6µM* | ? | 8.2µM* | 27.0%

Bioassay records as filed in PubChem.
